# Laboratory results published in PubChem BioAssay.
# Where “and” joins values, the source holds several entries; their conditions need not be identical. Equal values may be shown once. Calls of active or inactive are those of the source.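 The calls were made as follows, unless noted: active = thallium flux through the channel raised or lowered by more than 3 SD from vehicle-only wells, actives on both sides; inactive = the rest.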
# What was measured:
# [1] = liver-stage malaria parasite growth inhibition, primary screen, cell-based, HepG2, luciferase luminescence, HepG2 viability (AID 624349; in the data active = parasite load remaining mostly below about 12%, no sharp cut-off; inactive = mostly above about 10%;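 also: 100% = mean of DMSO negative control wells on the same plate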); details: P. berghei liver stage in HepG2, luciferase luminescence, concentration not given here; parasite load remaining: stronger effect = lower value; viability: measured here: HepG2 viability without parasites
# [2] = Cy5 fluorescence interference with SSB-bound oligo, artefact control for HCV NS3 helicase inhibitor project, biochemical, NIH Clinical Collection, E. coli SSB (AID 743268; call rule not given here)
# [3] = tested on: Hepatitis C virus NS3 helicase; test: HCV NS3 helicase inhibitors, primary screen, biochemical, fluorescence polarization, NIH Clinical Collection (AID 743270; call rule not given here); details: NS3 helicase binding to Cy5-dT15 DNA, stronger effect = higher value, concentration not given here
# [4] = molecular target: Single-stranded DNA-binding protein (Escherichia coli (strain K12)) (UniProt P0AGE0); test: E. coli SSB displacement from DNA, counter-screen for HCV NS3 helicase inhibitor project, biochemical, fluorescence polarization, NIH Clinical Collection (AID 743271; in the data active = inhibition above about 28%); details: stronger effect = higher value, concentration not given here
# [5] = fluorescence interference in NS3h assay format, artefact control for HCV NS3 helicase inhibitor project, biochemical, NIH Clinical Collection (AID 743272; call rule not given here;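 also: HCV NS3 helicase with a Cy5 labelled single stranded DNA probe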); details: fluorescence interference counterscreen, stronger effect = lower value
# [6] = modulation of C. elegans fzo-1 (AID 1259413; call rule not given here;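 also: fzo-1 mutant C. elegans worms in liquid wells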); details: C. elegans fzo-1 modulator screen, mean read-out; stronger effect = higher value
# [7] = differential killing of epithelial or mesenchymal cells, primary screen, imaging, PC-3E GFP, TEM4-18 mCherry, co-culture (AID 1345086;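 active = compounds killing one labelled cell type while sparing the other, by normalised counts and ratio limits, not self-fluorescent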;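 as to all read-outs here: cells exposed to compound for 72 h before imaging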;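 as to red/green cell ratio (normalised): normalised mesenchymal count divided by normalised epithelial count so high means epithelial killing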); details: imaging cell counts, at 1 µM; for red/green cell ratio (normalised): actives lie on both sides, counts scaled to control wells, 1 = unselective
# [8] = sensitizers of A549 cells to miR-34 induction, primary screen, imaging, A549 dox-inducible miR-34, nuclei and caspase counts (AID 1347080;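 active = compounds whose cell count with miR-34 switched on is under 0.7 times the count with it off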); details: A549 miR-34 inducible, Hoechst nuclei count, 48 h
# F380Y = test: modulators of BK channel variants, profiling panel, selectivity assay, cell-based, U2OS BacMam, thallium flux, beta subunits (AID 1259406); details: at 30 µM;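 also: initial slope of Thallos dye fluorescence rise after thallium is added; log ratio against the mean of 0.3% DMSO vehicle wells on the same plate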
# F380Y/beta1 = test: as above; details: at 30 µM
# F380Y/beta2Delta = test: as above; details: at 30 µM
# F380Y/beta4 = test: as above; details: at 30 µM
# [9] = molecular target: Calcium-activated potassium channel subunit alpha-1 (Homo sapiens) + Leucine-rich repeat-containing protein 26 (Homo sapiens) (UniProt Q12791+Q2I0M4); test: as above; details: F380Y/Slo1WT/gamma1, at 30 µM
# R275C = test: as above; details: at 30 µM
# R275C/beta1 = test: as above; details: at 30 µM
# R275C/beta2Delta = test: as above; details: at 30 µM
# R275C/beta4 = test: as above; details: at 30 µM
# R275C/Slo1WT/beta2 = test: as above; details: at 30 µM
# [10] = survival rescue of mitochondrial mutant cells in low glucose, primary screen, MELAS cybrids, Rieske KO mouse fibroblasts, CellTiter-Glo (AID 1508586;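 active = mean z-score across replicates of 1.96 or higher in either the MELAS or the Rieske mutant cell line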;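 also: z relative to plate mean and SD of compound and empty wells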)
# [11] = measured here: epithelial PC-3E GFP cell survival
# [12] = measured here: mesenchymal TEM4-18 mCherry cell survival
# [13] = stronger effect = lower value, cell number ratio, induced over uninduced
# [14] = measured here: relative caspase fold change +Dox/-Dox
# [15] = measured here: total cells with miR-34 induction, stronger effect = lower value
# [16] = measured here: total cells without miR-34 induction
# [17] = MELAS cybrid survival, CellTiter-Glo 48 h, stronger effect = higher value
# [18] = Rieske KO mouse fibroblast survival, CellTiter-Glo 72 h
# Calcium-activated potassium channel subunit alpha-1 (Homo sapiens) + Leucine-rich repeat-containing protein 26 (Homo sapiens), sequence (Q2I0M4 whole entry, looked up, one chain of several): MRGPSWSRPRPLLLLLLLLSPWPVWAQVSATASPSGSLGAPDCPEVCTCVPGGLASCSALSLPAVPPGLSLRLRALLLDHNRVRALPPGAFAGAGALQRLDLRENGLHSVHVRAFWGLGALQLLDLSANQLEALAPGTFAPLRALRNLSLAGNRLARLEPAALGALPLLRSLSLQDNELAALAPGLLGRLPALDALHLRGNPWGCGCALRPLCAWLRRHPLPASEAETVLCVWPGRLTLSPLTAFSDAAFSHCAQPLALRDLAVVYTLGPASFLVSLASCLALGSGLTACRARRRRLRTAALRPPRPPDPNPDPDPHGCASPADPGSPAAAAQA
structure (smiles),measurement,setting,value
NCC(O)c1ccc(O)c(O)c1 (stereo not drawn),parasite load remaining,[1],46.6% (inactive)
same,viability,[1],90.4%
same,fluorescence ratio,[2],1.02 (inactive)
same,inhibition,[3],-2.27% (inactive)
same,inhibition,[4],0.29% (inactive)
same,fluorescence ratio,[5],0.99 (inactive)
same,mean signal,[6],234 (inactive)
same,red/green cell ratio (normalised),[7],1.25 (inactive)
same,normalised cell number,[7]; [11],1.16
same,normalised cell number,[7]; [12],1.45
same,fold change,[8]; [13],1.01 (inactive) and 0.975 (inactive)
same,fold change,[8]; [14],1.64 and 1.95
same,cell count,[8]; [15],10900 and 7940
same,cell count,[8]; [16],10800 and 8140
same,log fold change Tl+ flux,F380Y,-0.00325 (inactive)
same,log fold change Tl+ flux,F380Y/beta1,0.00151 (inactive)
same,log fold change Tl+ flux,F380Y/beta2Delta,-0.00353 (inactive)
same,log fold change Tl+ flux,F380Y/beta4,0.0254 (inactive)
same,log fold change Tl+ flux,[9],0.0514 (inactive)
same,log fold change Tl+ flux,R275C,0.0185 (inactive)
same,log fold change Tl+ flux,R275C/beta1,0.035 (inactive)
same,log fold change Tl+ flux,R275C/beta2Delta,-0.0293 (inactive)
same,log fold change Tl+ flux,R275C/beta4,0.0502 (inactive)
same,log fold change Tl+ flux,R275C/Slo1WT/beta2,0.093 (inactive)
Cc1ccc(S(N)(=O)=O)c(I)c1,log fold change Tl+ flux,F380Y,0.00642 (inactive)
same,log fold change Tl+ flux,F380Y/beta1,0.0178 (inactive)
same,log fold change Tl+ flux,F380Y/beta2Delta,0.0148 (inactive)
same,log fold change Tl+ flux,F380Y/beta4,-0.000543 (inactive)
same,log fold change Tl+ flux,[9],-0.0495 (inactive)
same,log fold change Tl+ flux,R275C,0.0442 (inactive)
same,log fold change Tl+ flux,R275C/beta1,0.0166 (inactive)
same,log fold change Tl+ flux,R275C/beta2Delta,-0.00341 (inactive)
same,log fold change Tl+ flux,R275C/beta4,0.00339 (inactive)
same,log fold change Tl+ flux,R275C/Slo1WT/beta2,-0.0513 (inactive)
COc1ccc(C[C@H](C)NC[C@@H](O)c2ccc(O)c(NC=O)c2)cc1,parasite load remaining,[1],66.9% (inactive)
same,viability,[1],77.1%
same,fluorescence ratio,[2],1.02 (inactive)
same,inhibition,[3],-9.9% (inactive)
same,inhibition,[4],-0.1% (inactive)
same,fluorescence ratio,[5],0.98 (inactive)
same,mean signal,[6],235 (inactive)
same,fold change,[8]; [13],0.975 (inactive)
same,fold change,[8]; [14],0.716
same,cell count,[8]; [15],8230
same,cell count,[8]; [16],8440
same,z-score,[10]; [17],-0.844 (inactive)
same,z-score,[10]; [18],-0.643
same,log fold change Tl+ flux,F380Y,-0.0497 (inactive)
same,log fold change Tl+ flux,F380Y/beta1,-4.2e-05 (inactive)
same,log fold change Tl+ flux,F380Y/beta2Delta,0.0145 (inactive)
same,log fold change Tl+ flux,F380Y/beta4,-0.0214 (inactive)
same,log fold change Tl+ flux,[9],0.0199 (inactive)
same,log fold change Tl+ flux,R275C,0.00389 (inactive)
same,log fold change Tl+ flux,R275C/beta1,0.0191 (inactive)
same,log fold change Tl+ flux,R275C/beta2Delta,-0.0506 (inactive)
same,log fold change Tl+ flux,R275C/beta4,0.0483 (inactive)
same,log fold change Tl+ flux,R275C/Slo1WT/beta2,0.0259 (inactive)
CN(C)CCc1c[nH]c2ccc(Cn3cncn3)cc12,parasite load remaining,[1],45% (inactive) and 103% (inactive)
same,viability,[1],99.5% and 78.1%
same,fluorescence ratio,[2],1.13 (inactive)
same,inhibition,[3],0.4% (inactive)
same,inhibition,[4],5.29% (inactive)
same,fluorescence ratio,[5],0.91 (inactive)
same,mean signal,[6],236 (inactive)
same,red/green cell ratio (normalised),[7],0.92 (inactive)
same,normalised cell number,[7]; [11],1.24
same,normalised cell number,[7]; [12],1.13
same,fold change,[8]; [13],0.991 (inactive) and 0.886 (inactive) and 0.916 (inactive)
same,fold change,[8]; [14],1.31 and 0.982 and 5.76
same,cell count,[8]; [15],7610 and 7730 and 12300
same,cell count,[8]; [16],7680 and 8720 and 13400
same,z-score,[10]; [17],-0.276 (inactive) and 0.545 (inactive)
same,z-score,[10]; [18],0.697 and -0.263
same,log fold change Tl+ flux,F380Y,-0.0521 (inactive)
same,log fold change Tl+ flux,F380Y/beta1,-0.0483 (inactive)
same,log fold change Tl+ flux,F380Y/beta2Delta,0 (inactive)
same,log fold change Tl+ flux,F380Y/beta4,0.0107 (inactive)
same,log fold change Tl+ flux,[9],0.0357 (inactive)
same,log fold change Tl+ flux,R275C,-0.121 (active)
same,log fold change Tl+ flux,R275C/beta1,-0.00809 (inactive)
same,log fold change Tl+ flux,R275C/beta2Delta,-0.0421 (inactive)
same,log fold change Tl+ flux,R275C/beta4,0.00222 (inactive)
same,log fold change Tl+ flux,R275C/Slo1WT/beta2,0.0127 (inactive)
Cc1cc2c(s1)Nc1ccccc1N=C2N1CCN(C)CC1,parasite load remaining,[1],58.8% (inactive) and 82.2% (inactive) and 32.6% (inactive)
same,viability,[1],151% and 67.6% and 138%
same,fluorescence ratio,[2],1.04 (inactive)
same,inhibition,[3],-1.19% (inactive)
same,inhibition,[4],-3.18% (inactive)
same,fluorescence ratio,[5],1 (inactive)
same,mean signal,[6],245 (inactive)
same,z-score,[10]; [17],-0.362 (inactive) and 0.328 (inactive) and 0.46 (inactive)
same,z-score,[10]; [18],0.469 and -0.59 and 1.26
same,log fold change Tl+ flux,F380Y,0.136 (active)
same,log fold change Tl+ flux,F380Y/beta1,0.0857 (inactive)
same,log fold change Tl+ flux,F380Y/beta2Delta,0.0704 (inactive)
same,log fold change Tl+ flux,F380Y/beta4,0.111 (active)
same,log fold change Tl+ flux,[9],-0.004 (inactive)
same,log fold change Tl+ flux,R275C,-0.00393 (inactive)
same,log fold change Tl+ flux,R275C/beta1,0.000391 (inactive)
same,log fold change Tl+ flux,R275C/beta2Delta,-0.0244 (inactive)
same,log fold change Tl+ flux,R275C/beta4,-0.0479 (inactive)
same,log fold change Tl+ flux,R275C/Slo1WT/beta2,0.0472 (inactive)
C[C@@H](c1ncncc1F)[C@](O)(Cn1cncn1)c1ccc(F)cc1F,parasite load remaining,[1],100% (inactive)
same,viability,[1],75.1%
same,fluorescence ratio,[2],1.03 (inactive)
same,inhibition,[3],3.56% (inactive)
same,inhibition,[4],-6.26% (inactive)
same,fluorescence ratio,[5],1.02 (inactive)
same,mean signal,[6],264 (inactive)
same,red/green cell ratio (normalised),[7],1.03 (inactive)
same,normalised cell number,[7]; [11],0.93
same,normalised cell number,[7]; [12],0.96
same,fold change,[8]; [13],0.997 (inactive)
same,fold change,[8]; [14],2.46
same,cell count,[8]; [15],9140
same,cell count,[8]; [16],9170
same,z-score,[10]; [17],0.391 (inactive)
same,z-score,[10]; [18],-0.0394
same,log fold change Tl+ flux,F380Y,0.0491 (inactive)
same,log fold change Tl+ flux,F380Y/beta1,-0.0167 (inactive)
same,log fold change Tl+ flux,F380Y/beta2Delta,0.0265 (inactive)
same,log fold change Tl+ flux,F380Y/beta4,0.000651 (inactive)
same,log fold change Tl+ flux,[9],0.106 (active)
same,log fold change Tl+ flux,R275C,-0.0159 (inactive)
same,log fold change Tl+ flux,R275C/beta1,0.036 (inactive)
same,log fold change Tl+ flux,R275C/beta2Delta,0.0278 (inactive)
same,log fold change Tl+ flux,R275C/beta4,-0.0222 (inactive)
same,log fold change Tl+ flux,R275C/Slo1WT/beta2,-0.0193 (inactive)
